# Laboratory results: PubChem BioAssay
# The source made the active and inactive calls. Unless noted, the rule behind the calls is not given here.
# What was measured:
# [1] = anti-His antibody binders, primary screen, artefact control for SMM control protein annotation, biochemical, small-molecule microarray, 635 nm fluorescence (AID 1128); conditions: anti-His Alexa647 antibody binding, higher = more signal;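 note: score merges feature fluorescence with signal-to-noise for each printed compound spot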
# [2] = test system: Human papillomavirus type 1a E7 protein (residues 1-88); experiment: HPV1a E7 small-molecule binders, primary screen, biochemical, small-molecule microarray, residues 1-88, 635 nm (AID 1129); conditions: small-molecule microarray binding, fluorescence 635 nm; higher = more signal
# [3] = molecular target: Focal adhesion kinase 1 (Homo sapiens) (UniProt Q05397); experiment: small-molecule microarray binders of FAK, primary screen, biochemical, 635/667 nm fluorescence, BSA, DTT (AID 1130); conditions: PTK2 binding, 635 nm fluorescence, higher = more signal;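 note: composite of spot emission at 667 nm and signal to noise over triplicate slides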
# [4] = test system: Fibrinogen (Alexa647-labelled); experiment: fibrinogen binders on compound microarrays, profiling panel, artefact control for SMM control-protein annotation, biochemical, small-molecule microarray, 635/667 nm fluorescence (AID 1131); conditions: fibrinogen-A647 binding fluorescence, higher = more signal;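 note: z-score merges 667 nm fluorescence with per-spot signal-to-noise over triplicate slides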
# [5] = molecular target: Follistatin (Homo sapiens) (UniProt P19883); experiment: follistatin binders on small-molecule microarrays, primary screen, biochemical, small-molecule microarray, 635/667 nm fluorescence (AID 1132); conditions: FST binding, 635 nm fluorescence, higher = more signal
# [6] = molecular target: Fibroblast growth factor 2 (Homo sapiens) (UniProt P09038); experiment: FGF2 binders on small-molecule microarrays, primary screen, biochemical, small-molecule microarray, 635/667 nm fluorescence (AID 1133); conditions: small-molecule microarray binding, FGF2, fluorescence 635/667; higher = more signal
# [7] = mitochondrial membrane potential change in A549 cells, profiling panel, cell-based, JC-1 fluorescence, basal, 24 h, 100 nL (AID 1138); conditions: higher = more signal;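 note: A549 lung adenocarcinoma cells under basal conditions with no added stimulus; test concentration not given here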
# Lefty1 = Lefty1 binders on small-molecule microarrays, primary screen, biochemical, small-molecule microarray, 635/667 nm fluorescence (AID 1139); conditions: small-molecule microarray binding, fluorescence 635/667; higher = more signal
# [8] = test system: wheat germ agglutinin (Triticum aestivum), Alexa647-labelled; experiment: wheat germ agglutinin binders on compound microarrays, profiling panel, artefact control for SMM control-protein annotation, biochemical, small-molecule microarray, 635/667 nm fluorescence (AID 1140); conditions: WGA-A647 binding, 635 nm fluorescence, higher = more signal;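 note: score merges 667 nm feature emission with signal to noise over triplicate slides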
# [9] = molecular target: Luciferin 4-monooxygenase (Photinus pyralis) (UniProt P08659); experiment: firefly luciferase enzyme inhibitors, primary screen, biochemical, luminescence, purified enzyme, 2006 set (AID 1141); conditions: SteadyGlo luminescence, 30 min, higher = more signal, called active from +8 up or from −8 down;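 note: cell-free assay with purified firefly luciferase at 100 ng per well in PBS; test concentration not given here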
# [10] = test system: Wnt5a (protein binding on small-molecule microarray); experiment: Wnt5a binders on small-molecule microarray, primary screen, biophysical, 635/667 nm fluorescence (AID 1142); conditions: 635 nm fluorescence, higher = more signal;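 note: fluorescence read at 667 nm with signal to noise per printed feature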
# [11] = cell viability in Huh7 cells, primary screen, cytotoxicity control for HCV replication inhibitor project, CellTiter-Glo luminescence, basal, 48 h (AID 1143); conditions: Huh7 HCV replicon, higher = more signal, called active from +8 up or from −8 down;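 note: Huh7 hepatoma cells carrying a hepatitis C replication reporter with no stimulus; test concentration not given here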
# [12] = P. aeruginosa biofilm formation inhibitors, primary screen, PAO1 strain, BacTiter-Glo luminescence, LB-PBS (AID 1144); conditions: 12 h, higher = more signal
# [13] = CREB reporter modulators without forskolin, primary screen, cell-based, PC12, CRE-LacZ reporter, unstimulated (AID 1145); conditions: no forskolin, luminescence, 4.5 h, higher = more signal, called active from +8 up or from −8 down
# [14] = CREB reporter modulators under forskolin, primary screen, cell-based, PC12, CRE-LacZ reporter, forskolin-stimulated (AID 1146); conditions: luminescence, 4.5 h, higher = more signal, called active from +8 up or from −8 down;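 note: PC12 cells with 6xCRE LacZ reporter stimulated by forskolin 10 µM; beta-galactosidase reporter signal reflecting CREB driven transcription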
# [15] = molecular target: Streptavidin (Streptomyces avidinii) (UniProt P22629); experiment: streptavidin binders on small-molecule microarray, primary screen, artefact control for SMM compound annotation, biophysical, 635/667 nm fluorescence (AID 1147); conditions: streptavidin binding, higher = more signal;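 note: signal reflects streptavidin binding to arrayed compounds as a control protein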
# [16] = small-molecule binders of probe aInhba, primary screen, biochemical, small-molecule microarray, 635/667 nm fluorescence (AID 1148); conditions: higher = more signal;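 note: score merges 667nm spot fluorescence with signal-to-noise for antibody binding to printed compounds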
# Torsin-1A (Homo sapiens) [17] = molecular target: Torsin-1A (Homo sapiens) (UniProt O14656); experiment: torsin A binders from cell lysate, primary screen, small-molecule microarray, wild-type, 635/667 nm (AID 1149); conditions: COS7 hTOR1A-WT lysate, 635 nm fluorescence, higher = more signal
# Torsin-1A (Homo sapiens) [18] = molecular target: Torsin-1A (Homo sapiens) (UniProt O14656); experiment: small-molecule binders of mutant TOR1A in lysate, primary screen, cell lysate, small-molecule microarray, COS7 lysate, 635/667 nm fluorescence (AID 1150); conditions: COS7 hTOR1A mutant lysate, 635 nm fluorescence, higher = more signal;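 note: score pools 667 nm emission and signal to noise measuring lysate protein binding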
# [19] = test system: Sonic hedgehog protein (Shh); experiment: small-molecule binders of Shh protein, primary screen, biochemical, small-molecule microarray, 635/667 nm fluorescence (AID 1151); conditions: small-molecule microarray binding, 635 nm fluorescence; higher = more signal;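 note: Shh protein binding to compounds spotted on small-molecule microarray slides; score combines spot fluorescence intensity with signal-to-noise across triplicate slides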
# Chain of Streptavidin (Streptomyces avidinii) (P22629 whole entry, looked up): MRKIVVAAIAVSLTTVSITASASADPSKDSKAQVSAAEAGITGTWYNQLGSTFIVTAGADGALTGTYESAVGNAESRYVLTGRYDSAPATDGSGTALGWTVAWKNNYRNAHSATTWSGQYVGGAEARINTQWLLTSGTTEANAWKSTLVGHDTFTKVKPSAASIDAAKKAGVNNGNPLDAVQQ
# Chain of Fibroblast growth factor 2 (Homo sapiens) (P09038 whole entry, looked up): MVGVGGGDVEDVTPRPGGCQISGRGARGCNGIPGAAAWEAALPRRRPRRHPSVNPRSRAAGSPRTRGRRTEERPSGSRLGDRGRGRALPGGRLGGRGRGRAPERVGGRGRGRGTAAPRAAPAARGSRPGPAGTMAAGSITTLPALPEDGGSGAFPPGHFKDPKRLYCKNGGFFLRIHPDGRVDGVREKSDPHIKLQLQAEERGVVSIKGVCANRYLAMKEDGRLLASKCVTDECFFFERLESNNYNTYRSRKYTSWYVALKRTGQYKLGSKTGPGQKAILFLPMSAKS
# Chain of Follistatin (Homo sapiens) (P19883 whole entry, looked up): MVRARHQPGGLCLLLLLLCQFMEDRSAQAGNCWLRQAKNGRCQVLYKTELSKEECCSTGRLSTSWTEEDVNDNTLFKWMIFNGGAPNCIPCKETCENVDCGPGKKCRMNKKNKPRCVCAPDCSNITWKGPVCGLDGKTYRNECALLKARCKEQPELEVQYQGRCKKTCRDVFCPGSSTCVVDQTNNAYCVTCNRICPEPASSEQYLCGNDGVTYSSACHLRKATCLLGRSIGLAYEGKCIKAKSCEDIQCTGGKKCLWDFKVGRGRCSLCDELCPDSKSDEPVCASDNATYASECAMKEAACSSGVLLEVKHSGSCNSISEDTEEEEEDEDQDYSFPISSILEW
# Chain of Luciferin 4-monooxygenase (Photinus pyralis) (P08659 whole entry, looked up): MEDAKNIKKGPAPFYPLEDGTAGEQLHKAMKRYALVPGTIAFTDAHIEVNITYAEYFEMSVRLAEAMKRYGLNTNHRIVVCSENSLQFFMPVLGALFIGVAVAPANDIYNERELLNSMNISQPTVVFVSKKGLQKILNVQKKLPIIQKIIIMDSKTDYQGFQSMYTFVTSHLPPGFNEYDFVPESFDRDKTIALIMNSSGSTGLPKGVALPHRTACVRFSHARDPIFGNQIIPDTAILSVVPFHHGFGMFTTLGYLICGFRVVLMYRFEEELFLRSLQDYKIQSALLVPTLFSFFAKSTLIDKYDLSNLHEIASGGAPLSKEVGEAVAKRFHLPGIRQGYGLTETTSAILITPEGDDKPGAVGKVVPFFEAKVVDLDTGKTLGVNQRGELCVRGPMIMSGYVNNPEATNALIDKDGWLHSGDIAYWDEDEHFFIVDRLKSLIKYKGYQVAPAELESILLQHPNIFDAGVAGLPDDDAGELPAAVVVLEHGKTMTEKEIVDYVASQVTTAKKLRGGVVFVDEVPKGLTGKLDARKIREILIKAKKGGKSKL
# Chain of Focal adhesion kinase 1 (Homo sapiens) (Q05397 whole entry, looked up): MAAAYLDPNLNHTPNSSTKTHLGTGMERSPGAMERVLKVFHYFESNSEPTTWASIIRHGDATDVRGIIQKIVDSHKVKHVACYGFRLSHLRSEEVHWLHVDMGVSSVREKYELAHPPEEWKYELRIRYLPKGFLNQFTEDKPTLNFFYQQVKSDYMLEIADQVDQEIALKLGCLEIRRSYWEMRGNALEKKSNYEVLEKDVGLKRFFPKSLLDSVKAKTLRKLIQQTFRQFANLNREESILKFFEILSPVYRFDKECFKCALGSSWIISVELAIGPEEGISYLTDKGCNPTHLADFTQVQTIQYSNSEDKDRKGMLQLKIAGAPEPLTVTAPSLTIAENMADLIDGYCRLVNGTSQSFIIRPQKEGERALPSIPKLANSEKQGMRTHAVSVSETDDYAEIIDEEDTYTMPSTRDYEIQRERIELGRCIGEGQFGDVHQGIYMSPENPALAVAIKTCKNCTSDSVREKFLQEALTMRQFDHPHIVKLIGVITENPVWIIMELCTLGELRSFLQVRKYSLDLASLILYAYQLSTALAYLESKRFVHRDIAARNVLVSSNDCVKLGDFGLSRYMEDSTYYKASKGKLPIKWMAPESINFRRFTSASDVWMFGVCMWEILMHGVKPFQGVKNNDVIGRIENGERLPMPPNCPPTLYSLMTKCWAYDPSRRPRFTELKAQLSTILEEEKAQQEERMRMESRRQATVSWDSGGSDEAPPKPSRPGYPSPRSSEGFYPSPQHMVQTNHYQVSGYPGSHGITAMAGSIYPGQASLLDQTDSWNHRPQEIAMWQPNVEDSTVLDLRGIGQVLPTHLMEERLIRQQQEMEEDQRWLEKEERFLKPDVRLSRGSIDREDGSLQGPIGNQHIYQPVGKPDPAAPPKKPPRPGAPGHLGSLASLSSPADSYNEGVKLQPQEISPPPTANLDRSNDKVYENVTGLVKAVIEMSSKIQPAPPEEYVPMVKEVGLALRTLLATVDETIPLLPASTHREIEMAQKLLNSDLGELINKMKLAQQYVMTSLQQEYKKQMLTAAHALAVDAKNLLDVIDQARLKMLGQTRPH
# Chain of Torsin-1A (Homo sapiens) (O14656 whole entry, looked up): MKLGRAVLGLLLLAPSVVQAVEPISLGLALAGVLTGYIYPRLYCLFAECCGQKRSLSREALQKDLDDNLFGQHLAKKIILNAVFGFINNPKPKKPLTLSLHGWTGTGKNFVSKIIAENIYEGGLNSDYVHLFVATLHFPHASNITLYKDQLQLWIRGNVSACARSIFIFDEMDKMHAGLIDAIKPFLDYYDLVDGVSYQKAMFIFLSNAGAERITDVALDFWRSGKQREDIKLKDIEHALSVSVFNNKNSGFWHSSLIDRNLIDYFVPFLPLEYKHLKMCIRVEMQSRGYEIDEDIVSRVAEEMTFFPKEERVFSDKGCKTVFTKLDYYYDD
SMILES,composite z-score [1],composite z-score [2],composite z-score [3],composite z-score [4],composite z-score [5],composite z-score [6],z-score [7],composite z-score (Lefty1),composite z-score [8],z-score [9],composite z-score [10],z-score [11],z-score [12],z-score [13],z-score [14],composite z-score [15],composite z-score [16],composite z-score (Torsin-1A (Homo sapiens) [17]),composite z-score (Torsin-1A (Homo sapiens) [18]),composite z-score [19]
COc1cc(C(O)C2C=CC3C(=O)N(Cc4ccccc4)C(=O)C3N2n2cnnc2)cc(OC)c1OC (stereo not given),0.941,0.869,0.498,0.912,0.448,0.405,-0.417,-0.493,1.15,-2.17 (inactive),0.388,-0.429 (inactive),-1.77 (inactive),0.636 (inactive),-0.634 (inactive),0.267,0.255,0.683,0.671,0.131
O=C1O[C@H](c2ccccc2)[C@H](c2ccccc2)N2[C@H]1[C@@H](C(=O)O)[C@]1(C(=O)Nc3ccc(C#CC4(O)CCCCCC4)cc31)[C@H]2c1ccc(O)cc1,0.401,0.391,0.016,-0.132,-0.0848,-0.201,-0.697,0.0963,0.211,-0.828 (inactive),-0.243,-3.06 (inactive),-2.13 (inactive),-1.29 (inactive),-1.14 (inactive),-0.467,-0.152,-0.449,0.198,-0.335
NC(=O)[C@H]1[C@@H]2C(=O)O[C@@H](c3ccccc3)[C@@H](c3ccccc3)N2[C@@H](c2ccc(O)cc2)[C@]12C(=O)Nc1ccccc12,0.53,-0.189,-0.91,-1.61,-0.441,-0.943,-0.186,-0.502,-1.03,-0.794 (inactive),-0.355,-0.0816 (inactive),0.191 (inactive),-0.141 (inactive),0.272 (inactive),-1.08,-0.128,-1.54,-1.73,-0.96
CCCCC=C[C@@H](NC(=O)c1ccccc1)c1ccccc1,0.249,1.18,1.43,0.987,0.527,-0.79,-0.584,0.4,0.68,0.965 (inactive),-0.275,-0.598 (inactive),-0.287 (inactive),0.969 (inactive),1.39 (inactive),1.89,0.162,0.128,0.0135,-0.863
COc1cc(NN2C(C(O)C3CCCCC3)C=CC3C(=O)N(C)C(=O)C32)cc(OC)c1OC (stereo not given),0.901,1.23,1.97,1,0.954,-0.0452,1.75,-0.608,1.16,-0.527 (inactive),0.265,0.187 (inactive),0.0648 (inactive),-0.133 (inactive),0.454 (inactive),2.2,0.502,-0.176,0.358,-0.68
CN(C)CCCCNC(=O)[C@H]1C[C@H]2C(=O)N[C@@H](CCCC[N+](C)(C)C)C(=O)N2[C@H]1c1ccc(O)cc1,1.12,-0.454,-0.294,-1.24,0.525,0.0954,-0.247,0.306,0.0976,0.0252 (inactive),0.0044,-0.482 (inactive),1.04 (inactive),-1.2 (inactive),-1.14 (inactive),-0.202,-0.179,0.278,0.97,0.719
CC(C)[Si]1(C(C)C)OCc2cc(-c3ccc(-c4ccc(Cl)c(Cl)c4)o3)nc(CCc3ccccc3)c21,-1.14,-0.122,0.164,-0.0058,-0.0289,-0.11,1.4,0.0028,0.0809,-2.45 (inactive),0.0947,-1.53 (inactive),-0.612 (inactive),-0.0247 (inactive),1.6 (inactive),-0.884,-0.179,-0.696,-0.436,0.3
Cc1nc2cc(Br)ccc2c(=O)n1Cc1cccc(O)c1,0.391,0.941,0.872,0.539,1.38,1.81,0.287,1.22,0.334,6.4 (inactive),0.59,0.267 (inactive),-0.0703 (inactive),-1.11 (inactive),-0.978 (inactive),0.57,-0.0567,0.995,0.407,1.29
COCCOC(=O)N1C(=O)[C@@]2(c3cc(C#CC4=CCCCC4)ccc31)[C@H](c1ccc(O)cc1)N1[C@H](c3ccccc3)[C@H](c3ccccc3)OC(=O)[C@H]1[C@@H]2C(=O)NC[C@H](O)c1ccccc1,1.13,1.22,0.26,0.813,1.22,0.685,-1.14,0.858,0.781,-1.08 (inactive),0.259,-3.27 (inactive),-0.354 (inactive),-0.815 (inactive),-0.369 (inactive),0.318,0.0227,0.184,1.29,1.27
CCN(CC)c1ccc(N2CC=CC34O[C@@H]5/C=C\CCC(C)OC(=O)C5[C@H]3C(=O)N(C(C)CO)[C@@H]4C2=O)cc1 (stereo not given in full),-0.361,-0.935,0.212,-0.145,0.565,-0.0619,0.723,0.321,-0.663,-1.5 (inactive),-0.0075,0.269 (inactive),0.515 (inactive),0.87 (inactive),0.46 (inactive),-0.417,-0.0986,-0.0697,-0.116,0.808
